Experimental data from the supplement of paper PMC3334620.
In all, about 33,000 sequences were measured (“E-score (-0.5 to 0.5)”: median about -0.0059, highest 2% from about 0.26 on). Many of the other results were omitted from the sample, so the highest values are more common in it than they were.

Each sequence was assayed against T1, Cin5 (UniProt P40917) (assay: PBM E-score (8-mer binding enrichment) (E-score (-0.5 to 0.5)); higher = stronger / more preferred TF binding). Conditions: protein concentration: 100 nM; construct: GST-full length.
T1 sequence: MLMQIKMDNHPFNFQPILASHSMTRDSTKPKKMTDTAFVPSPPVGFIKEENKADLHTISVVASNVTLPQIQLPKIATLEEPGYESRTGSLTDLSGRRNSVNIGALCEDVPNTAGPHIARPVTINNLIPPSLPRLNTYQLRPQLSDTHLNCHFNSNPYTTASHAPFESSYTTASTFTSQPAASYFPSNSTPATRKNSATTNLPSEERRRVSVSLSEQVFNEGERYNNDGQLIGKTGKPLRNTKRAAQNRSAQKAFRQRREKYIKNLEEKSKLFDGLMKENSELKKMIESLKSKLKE
Method in brief: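 Bound GST-tagged yeast transcription factors, applied at about 100-200 nM to double-stranded universal all-10-mer Agilent arrays, were detected with fluorescent anti-GST. Scans were normalised with masliner. A modified Wilcoxon-Mann-Whitney statistic, the E-score, was assigned to each ungapped eight-base word pooled with its reverse complement by the Universal PBM Analysis Suite.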

Sequence	PBM E-score
AACACTGA	0.271
AAACATGT	0.261
TGGAACAA	0.0669
AAACATAT	0.269
CTCTAAAA	-0.125
AAAAGGAC	0.0428
ACTTCTTG	-0.0532
ACTGGGAT	0.0399
GACTTGAC	-0.208
AATTTCCG	0.18
AAGACCCG	-0.133
ATTAGTTG	0.241
GGGGAAAC	-0.0321
GTCATTAA	0.279
AATTACGT	0.278
AGCTGTTC	-0.0725
ACTATAAC	0.0218
ATTAACTG	0.237
CCTGCAGC	-0.0691
GGAAGCGA	0.0828
AAGACAAC	0.274
CGGAACAA	0.302
AAATTCTC	-0.0624
GGAATCAA	0.0945
AAAACTAT	0.2

Sequence	PBM E-score
TCATAAGA	0.0448
GTAAATCA	0.284
AATTAGTG	0.188
CAAGAATC	0.133
CCCACTAC	0.0221
ACCCCGAT	0.155
ACAATTTC	0.139
GGCTGAGA	-0.0327
ATTAGTAG	0.0962
TGACTCCA	-0.17
GCCAAGGA	-0.199
AGGCTTAC	0.258
CCACATAG	-0.0996
GCATGATA	0.168
CTATATGC	0.212
GGATCAGA	-0.042
ATCCGTTA	0.29
ACTTTTAC	0.273
GAAATATC	0.111
CCATAAGA	0.118
CATTAGTC	0.0189
CACTTACG	0.112
GTTAGTCA	0.0867
AAAAGCTT	-0.127
ATGCTTAA	0.146

Sequence	PBM E-score
ATGATAAT	0.272
AGATTAAT	0.218
CTAAGCTA	0.162
ACGTAAGA	0.347
AGTACATG	0.118
CAGCTTAA	0.0109
CCTTACGA	-0.114
ATAAGGCG	0.0483
ATAAGAAC	0.31
GATAGTAA	0.195
AAGTAACT	0.186
CTTTAGTA	-0.00776
ACCTCATC	0.0947
CAGGCAAA	-0.00195
CTTAACAC	0.152
AAGCACTC	-0.0467
GCGGTGGA	0.0809
AATTACGA	0.313
ACTTAACA	0.0535
AAATGAGA	0.128
CTTAGTAA	0.392
AAGGCTGG	-0.277
CACGCGAA	-0.0826
CTAGTAAA	0.165
AATAATGT	0.273

Sequence	PBM E-score
CAATCATA	0.201
CAAGTCCG	-0.109
TTATCAAA	0.298
ATAAGCAA	0.349
CACTAATA	0.158
GTGCCAGA	-0.293
AGTTTTTG	0.107
AGAGGACC	-0.22
ATCACAGA	-0.0171
AATGTTCT	-0.0398
CCATAATA	0.226
CACGGGAC	-0.118
CATAGTAC	0.0648
ATAGATTG	0.224
GCTTACCA	0.381
CAGGCAAC	-0.0103
AGTGAACT	0.035
TCAGGCAA	-0.0467
GTATCATA	0.274
AAAGCTAC	-0.0407
CAGATCGG	-0.0356
TAAGAACA	0.29
TAAATATA	0.261
GCAATCAA	0.195
GATTACAC	0.233

Sequence	PBM E-score
GGGGTTAA	-0.0418
GGTTGCTA	-0.0578
CCGTTACG	0.0353
AGATTATG	0.248
GATTAATC	0.145
ATCTATTA	0.321
CAGTCCGA	-0.0341
ATGCTTGA	0.133
TCTTCCCA	-0.177
CGACTGGA	-0.167
ATGTATTC	0.104
ACTACCCG	-0.0362
AGTTGAAA	-0.0098
GTTGATTA	0.268
CAATACTA	0.0648
AGACACCA	-0.0438
CTAAATTA	0.258
CCACGGAC	-0.237
GAACAAAA	0.278
AATACAAC	0.236
AGTGATTC	-0.0118
TATGGCCA	0.0804
CAACAATA	0.155
GGTGCTTA	0.0985
TCGGCCGA	0.0246

Sequence	PBM E-score
ATAAAGTC	0.113
ATTTTACG	0.271
ACTAATAG	0.277
CGAAGTAG	0.00111
ATCACTGC	0.0947
AATGATTC	0.161
ATCGACAT	0.0947
GATATTAC	0.315
GGTATTTA	0.0824
GATATGGA	0.244
GCTTTGTA	0.174
AGAGATCT	-0.171
CTTTGTTC	0.0999
AATCGCTG	-0.0284
AACAATTC	0.111
ATCATAAG	0.204
AAGATGGA	0.109
AACAGCCG	-0.0368
GATGACAA	0.27
AAAAATTG	-0.0306
GATTCTTA	0.213
AAAGAAAA	0.112
AATAACAC	0.247
CTCGATTC	0.119
AGTATATA	0.346

Sequence	PBM E-score
GATACAAA	0.173
ACGCTTAC	0.269
GCACTACC	-0.00786
TCTAAACA	-0.115
CCCCGGGA	0.0124
ACAACCAC	0.0998
ATATATGG	0.24
CAAATGAA	-0.0217
AGATCTGA	0.0167
ACTAATCA	0.264
AGGTGAAT	0.099
ATTTCCTC	0.09
AGAGCCTG	-0.163
CTCCCTTC	-0.312
AACATTAT	0.261
ATAAAGTG	0.149
ATGATAGC	0.269
AGCAAGCT	-0.156
AATACTGG	0.129
CTTGTTAC	-0.0236
GTAAGCCA	0.264
GTTACATA	0.266
GTATGAGA	0.144
